Assay outcomes (PubChem)
MITF inh: MITF inhibitors, primary screen, biochemical, AlphaScreen, human | AlphaScreen MITF homodimerization, bead proximity signal | inhibition, % at 2.6 µM | AID 1259374, 2018 | Microphthalmia-associated transcription factor (Homo sapiens), O75030 | 650,000 compounds, 0.91% hits; in the data active = inhibition above about 50%;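 also: 0% = vehicle wells with protein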
Target sequence (O75030 whole entry, looked up): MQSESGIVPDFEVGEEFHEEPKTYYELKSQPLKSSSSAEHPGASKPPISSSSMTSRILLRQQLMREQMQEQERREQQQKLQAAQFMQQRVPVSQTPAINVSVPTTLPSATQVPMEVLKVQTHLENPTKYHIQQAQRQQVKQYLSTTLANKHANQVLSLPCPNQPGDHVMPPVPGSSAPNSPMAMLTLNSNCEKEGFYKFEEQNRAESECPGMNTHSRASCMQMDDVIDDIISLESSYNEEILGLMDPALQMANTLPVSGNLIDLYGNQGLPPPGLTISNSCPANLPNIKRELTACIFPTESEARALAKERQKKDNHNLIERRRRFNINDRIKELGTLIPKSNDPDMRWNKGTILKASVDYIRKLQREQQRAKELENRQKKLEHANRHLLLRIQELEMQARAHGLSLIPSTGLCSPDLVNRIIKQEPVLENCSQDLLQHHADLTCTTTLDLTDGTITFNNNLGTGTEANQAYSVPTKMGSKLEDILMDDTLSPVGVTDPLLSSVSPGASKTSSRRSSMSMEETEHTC
GPR151 activ: activators of human GPR151, primary screen, cell-based, PathHunter beta-arrestin, luminescence. PathHunter beta-arrestin GPR151 cells. activation, % at 11.2 µM. 650,000 compounds, 1% hits; in the data active = activation above about 4.9%;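 also: 0% = median of compound wells and 100% = cells with positive control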
TEAD-YAP block: TEAD-YAP interaction inhibition, primary screen, TEAD-YAP interaction inhibitor project, luminescence, HEK-TIYL cells; TEAD-Gal4/YAP UAS-luciferase luminescence; inhibition, % at 9.12 µM; 640,000 compounds, 1.4% hits; AID 1259422, 2018; in the data active = inhibition above about 32%;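 also: 0% = median of test compound wells and 100% = reference inhibitor wells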
FBW7 act: FBW7 E3 ligase activators, primary screen, biochemical, AlphaScreen, human | F-box/WD repeat-containing protein 7 (Homo sapiens), Q969H0 | AlphaScreen FBW7–phospho-cyclin E peptide binding, activator screen | AID 1259310, 2017 | 650,000 compounds, 0.13% hits | normalized activity (activation), % at 26.1 µM; in the data active = normalized activity above about 1.9%;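 also: purified mutant Fbw7 with reduced substrate affinity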
* marks the source's active call; other numbers are inactive results; ! = a repeat was not active. Only some compounds are listed: those with a hit (about 3.4% of all), similar ones and a draw of the others.

SMILES	MITF inh	GPR151 activ	TEAD-YAP block	FBW7 act
Cc1ccc(-c2cc(C(=O)NCc3ccc(S(N)(=O)=O)cc3)c3ccccc3n2)cc1	17	3	11	0
O=C(NNc1ccccn1)C(=O)NNS(=O)(=O)c1cccc([N+](=O)[O-])c1	26	-1	0	-2
COC(=O)CCC(=O)NC(=S)Nc1sc(C)c(C)c1C(N)=O	-10	2	52*	0
CCCOc1ccc(CNC(=O)Cn2c(=O)oc3ccccc32)cc1	-4	0	14	0
CCOc1cc(/C=C2/SC(=Nc3ccccc3)NC2=O)ccc1O	8	-1	52*	0
COc1cc(N)c(Cl)cc1C(=O)NC1CCN(Cc2ccccc2)CC1	9	1	12	0
O=C(Nc1cccc(Br)c1)Nc1nnc(N2CCCCCC2)s1	1	0	-7	0
O=C(O)C1=C(C(=O)Nc2ccc3c(c2)OCCO3)CCCC1	3	0	55*	0
Nc1nonc1N=NN(Cc1ccc(Cl)cc1Cl)c1nonc1N	73*	2	10	0
Cc1ccoc1C(=O)N1CCC(Oc2ccc(C(=O)NCCc3ccccc3)cc2)CC1	-16	1	83*	0
COc1ccc2cc(S(=O)(=O)n3cnc4cc(C)c(C)cc43)ccc2c1	11	1	67*	0
CCc1csc2ncc(C(=O)N(C)c3ccccc3)c(=O)n12	14	0	1	0
CC(=NCCCN1CCOCC1)c1c(C)[nH]n(-c2nc3ccccc3s2)c1=O	0	-8	33*!	-2
COc1ccc(C(=O)N2N=C(c3c(-c4ccccc4)c4cc(Br)ccc4[nH]c3=O)CC2c2ccc(OC)cc2)cc1 (configuration not stated)	-7	2	-1	0
CN(C)CCN(C(=O)c1c(F)cccc1F)c1nc2ccccc2s1	6	-1	-13	0
O=[N+]([O-])c1ccc(S(=O)(=O)N2CCSC2c2ccc3c4c(cccc24)CC3)cc1 (configuration not stated)	6	0	7	0
CCOC(=O)c1sc(NC(=O)c2cccc3ccccc23)nc1C	-10	4	42*	0
CN=c1scc(-c2ccccc2F)n1/N=C/c1ccccc1	18	-7	99*	0
O=C(CSc1nc2ccccc2s1)Nc1nncs1	-12	-1	-8	0
COc1ccc(C(=O)N2CCN(C(=O)c3ccco3)CC2)c(OC)c1	0	-1	2	1
CS(=O)(=O)N(CC(=O)Nc1cccc(Br)c1)c1ccccc1F	5	-2	-2	0
O=C(NCc1ccccc1)c1ccc2nc(Nc3ccc(-n4ccnc4)cc3)sc2c1	9	3	36*	0
OCCC1CCCCN1c1ccnc2c(-c3ccccc3F)cnn12 (configuration not stated)	-8	0	63*	0
CCn1cccc/c1=N\c1cccc[n+]1CC	1	2	50*	0
Cc1cc(C(=O)N/N=C(\CCC(=O)O)c2cccs2)c2ccccc2n1	11	0	51*	0
SMILES	MITF inh	GPR151 activ	TEAD-YAP block	FBW7 act
c1ccc(-n2cnc3c(NC4CC4)nc(Nc4nccc5ccccc45)nc32)cc1	9	-2	43*	0
COc1cccc(C(=O)NCc2nnc(SCC(=O)N3N=C(c4cccs4)CC3c3ccc(C)cc3)n2-c2ccccc2)c1 (configuration not stated)	-12	1	7	0
CCOC(=O)C1(NC(=S)N2CCOCC2)Sc2cc(C)ccc2NC1=O (configuration not stated)	-2	1	52*	0
Cc1[nH]c2ccc(-c3nnc(SCC(=O)N4CCCCC4C)o3)cc2c1C (configuration not stated)	-4	0	51*	0
Cc1cc(S(=O)(=O)NCc2ccncc2)c(C)c(C)c1C	-1	2	43*	0
Cc1cc(C(=O)N/N=C/c2ccc(OC(F)F)cc2)c2ccccc2n1	0	2	55*	0
c1cncc(CNc2nc(NC3CC3)c3ncn(-c4ccsc4)c3n2)c1	7	0	40*	0
O=C(COC(=O)c1ccc(O)cc1)NC1CCCCCC1	-6	1	-6	0
O=C(NC1CCCC1)c1ccc2nc(-c3ccccc3)c(-c3ccccc3)nc2c1	-8	-1	-3	0
CC1CN(C(=O)CCC(=O)NC2CCCC2)c2cc(Cl)ccc2O1 (configuration not stated)	-3	0	-4	0
CCOc1ccccc1NC(=O)c1cc(OCC)c(OCC)c(OCC)c1	3	0	13	0
C=CCn1c(SCc2cccnc2)nc2cc(C(=O)N3CCOCC3)ccc2c1=O	12	0	-4	0
Cc1cnc(Nc2ccncc2)nc1Nc1ccccc1	6	1	49*	0
CCC(Sc1nc2ccccc2c(=O)n1CCc1ccc(OC)c(OC)c1)C(=O)N1CCOCC1 (configuration not stated)	11	-1	11	0
O=C(Cc1ccc(Cl)cc1)OCc1cc(-c2cccs2)on1	-3	1	-16	0
Cc1ccc2cc3cc(C(=O)N4CCN(C)CC4)oc3nc2c1	-22	1	45*	0
O=C(Nc1ccc(-c2nc3ccccc3c(=O)o2)cc1)C1CC1	-5	-6	48*	0
O=C(CN1CCN(CC(=O)c2ccc(O)c(O)c2)CC1)Nc1ccccc1Cl	89*	1	7	0
COc1ccc(/C=N/NC(=O)c2cc(O)c(O)c(O)c2)cc1Cn1cc([N+](=O)[O-])cn1	73*	2	-4	0
NS(=O)(=O)c1ccc(N/N=C/c2ccc(O)c(O)c2O)c([N+](=O)[O-])c1	70*	3	2	0
C(=N\Nc1nncc2ccccc12)/c1ccc2c(c1)OCCO2	1	-8	98*	0
CCOC(=O)c1ccc(NC(=O)c2ccc3c(c2)OCCO3)cc1	6	0	35*	0
Cc1[nH]nc2c1C(c1cccc(Cl)c1)C(C#N)=C(N)O2 (configuration not stated)	-3	-1	-3	0
COc1ccc(CCNC(=O)c2cnc(Nc3ccc(-n4ccnc4)cc3)s2)cc1	4	1	-2	0
CCn1c(O)c(N=NC(=O)c2ccc(C)nc2)c2ccccc21	11	2	3	0
SMILES	MITF inh	GPR151 activ	TEAD-YAP block	FBW7 act
CCCNC(=O)COc1coc(CN2CCN(c3cccc(Cl)c3)CC2)cc1=O	-23	-1	-1	0
Nc1ncnc(SC2=NCCCN2)c1[N+](=O)[O-]	8	1	8	0
CC1=C(C(=O)O)N2C(=O)[C@@H](NC(=O)[C@H](N)C3=CCC=CC3)C2SC1 (some centres not stated)	11	-1	14	0
Cc1ccc(-n2c(C)cc(C(=O)COC(=O)c3ccc[nH]c3=O)c2C)cc1	10	0	-30	0
CN(CCC#N)c1ccc(/C=C(\C#N)c2ccccn2)cc1	-1	-4	49*	0
O=c1c(-c2ccc3c(c2)OCCO3)coc2cc(O)ccc12	-5	-1	55*	1
